Bioassay records (PubChem)
ASM inhibitor: Inhibitors of Secretory Acid Sphingomyelinase (S-ASM): qHTS. placental ASM, HMU-PC fluorogenic substrate, 60 min. 340,000 compounds, 0.006% hits. AID 504937, 2011. Potency, µM (titrated, usually from 57.5 µM), inactives show at the top dose activity change, negative = inhibition, hits mostly inhibitors. Sphingomyelin phosphodiesterase (Homo sapiens), P17405; note: potency is the fitted concentration of half-maximal effect
Target sequence (P17405 47-631 limits assumed): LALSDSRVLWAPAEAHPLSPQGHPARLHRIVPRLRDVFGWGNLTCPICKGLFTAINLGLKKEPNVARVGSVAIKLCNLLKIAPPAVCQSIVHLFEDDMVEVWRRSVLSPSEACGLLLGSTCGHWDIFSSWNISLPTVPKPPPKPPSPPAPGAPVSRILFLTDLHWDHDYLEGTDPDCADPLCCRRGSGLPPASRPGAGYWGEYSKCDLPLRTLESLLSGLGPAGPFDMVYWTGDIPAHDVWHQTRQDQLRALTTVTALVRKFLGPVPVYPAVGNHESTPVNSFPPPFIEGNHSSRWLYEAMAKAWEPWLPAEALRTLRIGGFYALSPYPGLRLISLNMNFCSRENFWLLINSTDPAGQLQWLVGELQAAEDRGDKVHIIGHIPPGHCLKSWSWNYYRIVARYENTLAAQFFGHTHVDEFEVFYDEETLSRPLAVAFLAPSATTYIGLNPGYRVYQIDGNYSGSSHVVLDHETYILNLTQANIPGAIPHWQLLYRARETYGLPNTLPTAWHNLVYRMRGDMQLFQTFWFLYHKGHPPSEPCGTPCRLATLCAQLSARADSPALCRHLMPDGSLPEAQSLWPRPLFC
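Human placenta-derived ASM enzyme was preincubated with compound for 10 minutes at room temperature, then given fluorogenic substrate HMU-PC0 (9 uM final) for 60 minutes at 37 °C; a pH 10 stop preceded fluorescence reading at Ex 386/Em 447 nm.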
HepG2 tox: qHTS for Inhibitors of TGF-b: Cytotox Counterscreen. HepG2 CAGA-GFP viability, ATP luminescence, 18 h. Potency, µM (top dose mostly 46.1 µM), for inactives: at the highest dose activity change, negative = cytotoxicity, actives largely listed as cytotoxic. 410,000 compounds, 0.76% hits; note: potency is the fitted concentration of half-maximal effect
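CellTiter-Glo luminescence gave cytotoxicity after 18 hours at 37 degrees C. The cells were HepG2 CAGA-GFP in 1% FBS DMEM, stimulated with 500 pg/mL TGF-beta after compound addition. %Activity was normalised to no-cell wells (complete cell-killing) and DMSO (no toxicity), and curves were fitted and classified.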
IL-1B inflam inh: qHTS for Inhibitors of Inflammasome Signaling: IL-1-beta AlphaLISA Primary Screen. THP-1 LPS/ATP IL-1B secretion, AlphaLISA, 16 h; stronger effect = lower value. activity change, % at 57.5 µM. 360,000 compounds, 4.7% hits. AID 743279, 2014; in the data active = activity change below about -50%; inconclusive = mostly about -30% to -49%; note: % is set by controls: 0 for no effect and ±100 for the full control effect
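THP-1 cells pretreated 1 hr with compounds (up to 57.5 uM final), then stimulated with LPS (250 ng/mL final) plus ATP (1.25 mM final); secreted IL-1B measured by AlphaLISA after 16 hr, decreased signal indicating inhibition.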
DT40 TDP1 no CPT: qHTS for Inhibitors of human tyrosyl-DNA phosphodiesterase 1 (TDP1): qHTS in cells in absence of CPT; Potency, µM (highest dose often 46.2 µM), inactives show at the top dose activity change, negative = growth inhibition, actives largely listed as inhibitors; 420,000 compounds, 15% hits; AID 686978, 2013; DT40 Tdp1-/- hTDP1 cells, no CPT, ATP luminescence, 48 h; note: potency is the fitted concentration of half-maximal effect; % is set by controls: 0 for no effect and ±100 for the full control effect; nearly all actives have a fitted effect of over 55% in size
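Camptothecin absent (DMSO only). Human TDP1-complemented DT40 knockout cells, 400 cells/well, 37 °C for minimum 48 hr; ATP measured via CellTiter-Glo, 30 min dark incubation, luminescence.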
TGFb SMAD3 inh: qHTS for Inhibitors of TGF-b. HepG2 CAGA-GFP TGF-b/SMAD3 reporter, GFP fluorescence, 18 h; TGF-beta stimulated, 500 pg/mL final. Potency, µM (highest dose often 46.1 µM), without a hit: top-dose activity, negative = inhibition, most hits filed as inhibitors. 410,000 compounds, 1.2% hits; note: potency is the fitted concentration of half-maximal effect; % is set by controls: 0 for no effect and ±100 for the full control effect; nearly all actives have a fitted effect of over 65% in size
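Per well, imaged GFP fluorescence of HEPG2 CAGA-GFP cells gives the signal; cells get compound, then TGF-beta (500 pg/mL final), 18 h at 37 degrees C; %Activity versus -TGF-beta and +DMSO controls.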
TDP1 cell CPT: qHTS for Inhibitors of human tyrosyl-DNA phosphodiesterase 1 (TDP1): qHTS in cells in presence of CPT; chicken DT40 Tdp1-/-;hTDP1 cells + 20 nM CPT, ATP luminescence, 48 h; Potency, µM (highest dose often 46.2 µM), for the others: at the top dose activity change, negative = growth inhibition, most hits filed as inhibitors; 420,000 compounds, 12% hits; AID 686979, 2013; note: potency is the fitted concentration of half-maximal effect; % is set by controls: 0 for no effect and ±100 for the full control effect; nearly all actives have a fitted effect of over 55% in size
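Chicken DT40 Tdp1-/- cells stably complemented with human TDP1 were seeded at 400 cells/well in medium containing 20 nM camptothecin, exposed to pin-transferred compounds, and grown at 37 °C for at least 48 hr. Viability was read as ATP luminescence.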
An asterisk follows results filed as active; u = inconclusive; x = no result shown; [ ] = remark or other dose. Only some compounds are listed: those with a hit (about 19% of all), similar ones and a draw of the others. Unless noted, calls come from the whole dose curve; as a rule, active = well fitted curve in the direction sought with a large enough effect; inconclusive = small, poorly fitted or top-dose-only effect, or another doubt; inactive = no such curve, though single readings can be large; an effect the other way counts as inactive or inconclusive.

SMILES	ASM inhibitor	HepG2 tox	IL-1B inflam inh	DT40 TDP1 no CPT	TGFb SMAD3 inh	TDP1 cell CPT
O=C(CC(=O)c1ccccn1)c1ccccc1	-4%	-19%	60	16µM*	-24%	21µM*
Cc1ccc2nc(N3CCN(C(=O)c4ccccc4F)CC3)c(C#N)cc2c1	181%	-24%	-4	u	u	u
O=C(NCc1ccc2c(c1)CCN2C(=O)c1ccc(F)cc1)c1cc2ccccc2[nH]1	x	-1%	x	u	32%	16µM*
CCc1ccccc1NC(=O)c1nnn(Cc2ccc(Cl)cc2)c1N	x	-3%	x	13µM*	u	u
CCc1nn(CC(=O)N2CCN(c3cccc(C)c3)C(C)C2)c(=O)c2cc3sccc3n12 (stereo not given)	x	-8%	x	23µM*	-31%	21µM*
COc1ccc(C)cc1-n1nnnc1SCn1nnc2ccccc2c1=O	-2%	-22%	-14	16µM*	u	16µM*
CCn1c(/C=C/N(C(C)=O)c2ccccc2)[n+](CC)c2ccc(Cl)cc21	6%	-39%	13	15µM*	u	16µM*
Cc1c(NC(=S)NC(=O)c2ccccc2Br)c(=O)n(-c2ccccc2)n1C	5%	-1%	29	0%	16%	8%
COc1cc2c3nnc(-c4ccc(F)cc4)c-3cn(Cc3ccccc3F)c2cc1OC	6%	8.9µM*	-60*	2.6µM*	84%	3.7µM*
CC(=O)Nc1cccc(-c2ccnc3c2CC(C)(C(=O)Nc2ccc(Cl)cc2)O3)c1 (stereo not given)	x	-6%	-20	4.1µM*	-1%	1.6µM*
CCNC(=S)Nc1ccc(Oc2ccccc2)cc1	-2%	-25%	-2	18µM*	-5%	u
CCOC(=O)c1sc2ncn(CC(=O)Nc3ccc(OC)c(Cl)c3)c(=O)c2c1C	x	-55%	x	-9%	1%	13%
Cc1c(C)c2ccc(OCC(=O)Nc3cccnc3)c(C)c2oc1=O	4%	-7%	9	18µM*	1%	u
O=C(Cn1ccn(-c2cccc(Cl)c2)c(=O)c1=O)c1ccc(F)cc1	x	-5%	x	1%	-14%	7%
CC1CCCN(S(=O)(=O)c2ccc3c(c2)OCCO3)C1 (stereo not given)	x	-17%	18	u	-1%	-13%
COc1ccc(CCNC(=O)c2ccc(Cl)cc2)cc1OC	-2%	-24%	-19	u	2%	-8%
CCCCC[C@@H](C)N1C[C@H](COCc2ccccc2)Oc2cc(N3CCC[C@H]3CO)ccc2S1(=O)=O	x	x	22	16µM*	x	9.2µM*
Cc1ccccc1NC(=O)C1Cc2ccccc2CN1C(=O)OCc1ccccc1 (stereo not given)	-2%	9%	-5	21µM*	0%	u
COc1cc(NC(=O)c2nc3cc(C)c(C)cc3n(C)c2=O)cc(OC)c1OC	x	7%	x	6%	-19%	12%
Cn1c(=O)cc(SCC(=O)Nc2ccccn2)c2ccccc21	2%	-27%	25	-8%	-13%	-13%
O=C(CCc1ccccc1)Nc1nc2c(F)cc(F)cc2s1	1%	5%	-3	13µM*	11%	u
COC(=O)c1c(NC(NC(=O)CC(C)C)C(Cl)(Cl)Cl)sc2c1CCC2 (stereo not given)	-11%	-4%	24	u	u	u
Cc1cc(NC(=O)OC(C)(C)C)c(-n2nnnc2C(C(=O)c2ccc3c(c2)OCO3)N2CCN(c3ccccn3)CC2)cc1C (stereo not given)	x	x	-12	16µM*	x	23µM*
CCC1(CC)NC(=O)N(CC(=O)OCC(=O)NC(=O)c2ccccc2OC)C1=O	4%	-4%	5	-17%	-11%	-9%
C[C@H](NC(=O)Cn1cncn1)c1ccccc1	4%	-19%	1	5%	14%	6%
SMILES	ASM inhibitor	HepG2 tox	IL-1B inflam inh	DT40 TDP1 no CPT	TGFb SMAD3 inh	TDP1 cell CPT
O=C(Nc1ccc(F)cc1)Nc1nnc(Cc2ccccc2)s1	-3%	2%	28	u	u	-15%
COc1cc(C)ccc1S(=O)(=O)N1CCN(C23CC4CC(CC(C4)C2)C3)CC1	5%	-23%	-6	16µM*	-6%	u
COc1cc2nc(CN(C)Cc3nc4ccccc4c(=O)[nH]3)[nH]c(=O)c2cc1OC	-2%	-3%	6	13µM*	51%	13µM*
CC(C)C(=O)Nc1ccc(NC(=O)c2cccc(F)c2)cn1	0%	8%	-60*	u	-3%	-12%
CN(C(=O)c1cccc(NC(=O)Cc2ccc(NC(=O)C3CCN(C(=O)c4ccccc4)CC3)cc2)c1)C1CCCCC1	-9%	-4%	57	u	37%	23µM*
Fc1ccc(-c2nnc(NC3=NCCCCC3)o2)cc1	0%	13µM*	11	13µM*	5%	u
O=C(COc1ccccc1C(=O)Nc1ccccc1)Nc1ccc(Br)cc1	x	-6%	x	u	1%	u
CC1=NN(c2cccc(C(=O)O)c2)C(=O)/C1=C\C=C\c1ccco1	-3%	-33%	-96*	u	u	u
CC(=O)N1C[C@H]2CON(C)[C@H]2C[C@H]1c1cccc(N2CCOCC2)c1	x	-16%	6	u	2%	-2%
Cc1cccc(N2CCN(C(=O)C3CCN(C(=O)c4cc5sccc5n4C)CC3)CC2)c1C	x	-12%	x	8.2µM*	11µM*	12µM*
CC(NC(=O)c1ccco1)c1nnc2n1CCN(Cc1cccc(Cl)c1)CC2 (stereo not given)	x	x	x	-12%	x	1%[9.04 µM]
O=C1OC(c2ccccc2)Cc2cc(C(=O)N3CCN(c4ccc(F)cc4)CC3)ccc21 (stereo not given)	0%	-9%	-13	u	-36%	18µM*
COc1ccc(N(CC(=O)N2CCN(c3cccc(C)c3C)CC2)S(=O)(=O)c2c(C)noc2C)cc1	-2%	-8%	-28	16µM*	-12%	21µM*
O=C(c1ccc([N+](=O)[O-])o1)N1CCCCCC1	3%	-62%	-1	-13%	u	u
